Drawing on PubChem BioAssay AID651717 (Broad Institute, 2012), this text covers max activity for 17 molecules.

About 950 (79%) of roughly 1,200 compounds were called active. So high a share suggests a set chosen from earlier hits. These entries were drawn from the full list. Measured potencies and affinities stand elsewhere. Unmarked numbers belong to inactive results.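 How the source made its calls: active means signal rises and fitted curve reaches 40% activity at or below the top valid tested dose, in every replicate test; inconclusive means replicate tests give mixed calls; inactive means the rest, including activity in the opposite direction.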

The assay in a line: compounds raising Bmi1 reporter signal – mouse embryonic stem cells, luciferase, cherry-pick, esBAF inhibitor project, dose response (AID 651717).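 Further: luciferase knocked into Bmi1 locus with EF-1a renilla as cell number control; rising ratio signals esBAF inhibition which derepresses Bmi1.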 The note with it: mESC Bmi1-luciferase reporter, firefly/renilla ratio, 24 h, hits give high values; at 35 µM unless noted. On the technique in general: Reporter assays use an easily measured gene product as a stand-in for the process of interest.
As to `COc1ccc(CN2C[C@@H](C)[C@H](OC)CN(C)C(=O)c3ccc(NC(=O)c4nc5ccccc5s4)cc3OC[C@H]2C)cc1`, the max activity is 13.2% [at 3.8 µM].

Take `COc1ccc(N(CCC(=O)NCCc2ccccc2)S(=O)(=O)c2ccc(C)cc2C)cc1`: the max activity was 24.7% [at 8 µM].

With `Cc1ccc(CNC(=O)c2cccc3c2C(=O)c2ccc(N4CCC(C)CC4)cc2S3(=O)=O)cc1`, the max activity is -5.88% [at 0.5 µM].

Consider `C[C@@H]1CN([C@@H](C)CO)C(=O)c2cccc(NC(=O)Nc3ccc4c(c3)OCO4)c2O[C@H]1CN(C)Cc1ccc(Cl)c(Cl)c1`, for which the max activity is -35% [at 18 µM].

For the molecule `O=C(NCc1cccs1)Nc1cccc(Cl)c1`, the max activity was -20.3%.

For the molecule `C/C(=N\NC(=O)c1ccc(Cn2cc(Br)cn2)o1)c1ccc(NC(=O)c2ccoc2C)cc1`, the max activity was 18.3% [at 16 µM].

Regarding `Cc1cccc(-c2nnc(-c3cccc(NC(=O)Cc4cccs4)c3)o2)c1`, the max activity is 34.9%.

Turning to `Cc1ccc(S(=O)(=O)Nc2cccc(-c3ccc(N4CCCCCC4)nn3)c2)cc1`, the max activity was 29.4% [at 4.2 µM].

Turning to `Cc1ccc(S(=O)(=O)Nc2cccc(-c3ccc(N4CCCCCC4)nn3)c2)c(C)c1`, the max activity was 27.4% [at 4.2 µM].

Take `C[C@@H]1CN([C@@H](C)CO)S(=O)(=O)c2ccc(-c3ccc(F)cc3)cc2O[C@H]1CN(C)C(=O)C1CC1`: the max activity is -26.9%.

For `C[C@H]1CCCCO[C@H](CN(C)C(=O)Nc2ccc(F)cc2)[C@@H](C)CN([C@@H](C)CO)C(=O)c2cc(NC(=O)Nc3ccc4c(c3)OCO4)ccc2O1`, the max activity was -13.8% [at 8 µM].

With `C[C@H](CO)N1C[C@H](C)[C@@H](CN(C)Cc2ccc(-c3ccccc3)cc2)Oc2c(NC(=O)Nc3ccc4c(c3)OCO4)cccc2C1=O`, the max activity is -20.6%.

As to `C[C@@H]1CCCCO[C@@H](CN(C)Cc2ccncc2)[C@@H](C)CN([C@@H](C)CO)C(=O)c2cc(NC(=O)Nc3ccc4c(c3)OCO4)ccc2O1`, the max activity was 11%.

Take `C[C@H]1CCCCO[C@@H](CN(C)Cc2ccncc2)[C@@H](C)CN([C@@H](C)CO)C(=O)c2cc(NC(=O)Nc3ccc4c(c3)OCO4)ccc2O1`: the max activity is -19.5%.

As to `C[C@H](CO)N1C[C@H](C)[C@H](CN(C)Cc2ccncc2)OCCCC[C@H](C)Oc2ccc(NC(=O)Nc3ccc4c(c3)OCO4)cc2C1=O`, the max activity was -10.9%.

As for `CCc1c(C(=O)Nc2ccc(C)c(C)c2)[nH]c(C)c1C(C)=O`, the max activity was 13.1% [at 4.2 µM].

Take `O=C(CNc1ccc(Br)cc1)c1ccc(Br)s1`: the max activity is 12.9% [at 4.2 µM].
